Laboratory results reported in PubChem BioAssay (NCI).
Compounds without any hit were thinned out: in the full panel of roughly 83,000, 20% have a hit.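 96-well plates, one dose, 48 hours. Percent growth reported; active if below 10.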 A number with no mark means an inactive call. Activity calls are given as the source filed them.

Tested on: A498 renal
Test: NCI-60 one-dose screen, 48 h (100 = growth as untreated, 0 = no growth, -100 = all killed)
Conditions: 10 µM unless noted

How did the growth turn out when `COc1ccc2[nH]cc(-c3csc4nc(-c5ccccc5)cn34)c2c1` was run?
Its growth is -19.7% (active).

Which growth does the source give for `COc1cc(Cn2cc3c(c2)-c2onc(CN4CCCC4)c2CC3)cc(OC)c1OC` here?
The growth was 94.4%.

For `COC(=O)/C=C/c1c(C2(C)NC(=O)c3ccccc3N2)c(=O)oc2ccc(Cl)cc12` (stereo not drawn), which growth is on record?
The growth was 59.3%.

Which growth does the source give for `Cc1ccc2c(c1)Oc1nc(N)c(C#N)c(N)c1C2Sc1ccc(F)cc1` (stereo not drawn) here?
Its growth is -99.3% (active).

`COc1ccc(Cn2cc3c(c2-c2cc(OC)c(OC)c(OC)c2)CCc2c(CN4CCCC4)noc2-3)cc1` was tested. Which growth did it give?
Its growth is -1.61% (active).

For `COc1ccc(Cn2cc3c(c2-c2cc(OC)c(OC)c(OC)c2)CCc2c(CN4CCOCC4)noc2-3)cc1`, which growth is on record?
The growth was -0.0936% (active).

`CCNC(=O)N1CCc2cc(OC)c(OCCc3ccc(OC)cc3)cc2C1c1ccc([N+](=O)[O-])cc1C` (stereo not drawn) was tested. Which growth did it give?
Its growth is -16.8% (active).

`COc1ccc([C@@H]2[C@@H](O)C(=O)N2c2cc(OC)c(OC)c(OC)c2)cc1F` was tested. Which growth did it give?
Its growth is -29.5% (active).

`Cc1ccc(-c2nnc(SCc3ccc(O)c4ncccc34)n2-c2ccccc2)cc1` was tested. Which growth did it give?
The growth was 26%.

How did the growth turn out when `COc1cc2oc(-c3cccc(C(=O)N[C@@H](CC(C)C)C(=O)OC(C)(C)C)c3)cc(=O)c2c(OC)c1OC` was run?
The growth was 96.7%.

For `Cc1ccc(S(=O)(=O)N(CC[C@@H]2C[C@H]2c2cc3ccccc3o2)S(=O)(=O)c2ccc(C)cc2)cc1`, which growth is on record?
Its growth is 75.8%.

`Brc1ccccc1/C=N/Nc1nc(N/N=C/c2ccccc2Br)nc(N2CCOCC2)n1` was tested. Which growth did it give?
The growth was 50.2%.

For `CC1=NC2=NC(=O)/C(=C3/N=C(C)C=C(c4ccccc4)N3N)NN2C(c2ccccc2)=C1`, which growth is on record?
Its growth is 127%.
